PubChem BioAssay AID1159580 (chemical genetic matrix, 2015)
Out of some 5,500 compounds screened, about 2,000 (36%) were called active. Inconclusive results (about 18%) are left out. No stated cut-off is given here; in the data, active means normalized growth mostly below about 0.91 (no sharp cut-off); inconclusive means no clear call, values can overlap the other calls; inactive means mostly above about 0.92. The list shows a part of the results.

Assay: chemical genetic growth profiling, strain panel (AID 1159580);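 further: tested at 20 µM; growth read once vehicle control cultures reached saturation at 30 °C; 1 = growth at the plate median or of vehicle wells; lower values mean less growth of the strain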
Conditions: growth OD

Measured: normalized growth

CNC(Cc1c[nH]c2ccccc12)C(=O)O (centres undefined)
inactive: S. cerevisiae deletion strains, locus YJR066W, strain TOR1, active compounds read low 0.932 | S. cerevisiae deletion strains, locus YKL009W, strain mrt4, active compounds read low 0.99 | S. cerevisiae deletion strains, locus YKL068W, active compounds read low 0.992 | S. cerevisiae deletion strains, locus YKL085W, strain MDH1 (second series), active compounds read low 0.983 | S. cerevisiae deletion strains, locus YKL085W, strain MDH1, active compounds read low 0.983 | S. cerevisiae deletion strains, locus YKL160W, strain elf1, active compounds read low 0.973 | S. cerevisiae deletion strains, locus YKR001C, strain vps1, active compounds read low 1 | S. cerevisiae deletion strains, locus YKR026C, strain gcn3, active compounds read low 0.975 | S. cerevisiae deletion strains, locus YKR091W, strain srl3, active compounds read low 0.976 | S. cerevisiae deletion strains, locus YLL001W, strain dnm1, active compounds read low 0.972 | S. cerevisiae deletion strains, locus YLL026W, active compounds read low 0.974 | S. cerevisiae deletion strains, locus YLL041C, strain sdh2, active compounds read low 0.981 | S. cerevisiae deletion strains, locus YLR027C, strain aat2, active compounds read low 0.965 | S. cerevisiae deletion strains, locus YLR039C, strain RIC1, active compounds read low 1.03 | S. cerevisiae deletion strains, locus YLR058C, strain SHM2, active compounds read low 0.989 | S. cerevisiae deletion strains, locus YLR102C, strain apc9, active compounds read low 0.995 | S. cerevisiae deletion strains, locus YLR113W, strain HOG1, active compounds read low 1.07 | S. cerevisiae deletion strains, locus YLR221C, strain rsa3, active compounds read low 1.01 | S. cerevisiae deletion strains, locus YLR258W, strain gsy2, active compounds read low 0.99 | S. cerevisiae deletion strains, locus YLR262C, strain YPT6 (second series), active compounds read low 1.01 | S. cerevisiae deletion strains, locus YLR262C, strain YPT6, active compounds read low 1.01 | S. cerevisiae deletion strains, locus YLR268W, strain sec22, active compounds read low 1.03 | S. cerevisiae deletion strains, locus YLR320W, strain mms22, active compounds read low 1.02 | S. cerevisiae deletion strains, locus YLR330W, strain CHS5, active compounds read low 0.987 | S. cerevisiae deletion strains, locus YLR342W, strain FKS1 (second series), active compounds read low 0.957 | S. cerevisiae deletion strains, locus YLR342W, strain FKS1, active compounds read low 0.989 | S. cerevisiae deletion strains, locus YLR357W, strain rsc2, active compounds read low 0.951 | S. cerevisiae deletion strains, locus YLR370C, strain arc18, active compounds read low 0.987 | S. cerevisiae deletion strains, locus YLR371W, strain rom2, active compounds read low 0.969 | S. cerevisiae deletion strains, locus YLR384C, strain iki3, active compounds read low 1.01 | S. cerevisiae deletion strains, locus YLR418C, strain cdc73, active compounds read low 0.983 | S. cerevisiae deletion strains, locus YML016C, strain PPZ1, active compounds read low 0.984 | S. cerevisiae deletion strains, locus YML032C, strain rad52, active compounds read low 0.963 | S. cerevisiae deletion strains, locus YML120C, strain ndi1, active compounds read low 0.983 | S. cerevisiae deletion strains, locus YML124C, strain tub3, active compounds read low 0.994 | S. cerevisiae deletion strains, locus YMR058W, strain fet3, active compounds read low 0.981 | S. cerevisiae deletion strains, locus YMR078C, strain ctf18, active compounds read low 0.984 | S. cerevisiae deletion strains, locus YMR125W, strain sto1, active compounds read low 0.973 | S. cerevisiae deletion strains, locus YMR129W, active compounds read low 0.988 | S. cerevisiae deletion strains, locus YMR205C, strain PFK2, active compounds read low 0.965 | S. cerevisiae deletion strains, locus YMR223W, strain ubp8, active compounds read low 0.972 | S. cerevisiae deletion strains, locus YMR231W, strain pep5, active compounds read low 0.976 | S. cerevisiae deletion strains, locus YMR263W, strain SAP30, active compounds read low 0.982 | S. cerevisiae deletion strains, locus YMR307W, strain GAS1, active compounds read low 0.902 | S. cerevisiae deletion strains, locus YNL067W, strain RPL9B, active compounds read low 0.988 | S. cerevisiae deletion strains, locus YNL071W, strain lat1, active compounds read low 0.989 | S. cerevisiae deletion strains, locus YNL128W, strain TEP1, active compounds read low 0.983 | S. cerevisiae deletion strains, locus YNL153C, strain GIM3, active compounds read low 0.976 | S. cerevisiae deletion strains, locus YNL183C, strain NPR1, active compounds read low 0.993 | S. cerevisiae deletion strains, locus YNL209W, strain ssb2, active compounds read low 0.982 | S. cerevisiae deletion strains, locus YNL233W, strain BNI4, active compounds read low 1 | S. cerevisiae deletion strains, locus YNL248C, strain rpa49, active compounds read low 0.962 | S. cerevisiae deletion strains, locus YNL250W, strain rad50, active compounds read low 0.961 | S. cerevisiae deletion strains, locus YNL271C, strain bni1, active compounds read low 0.994 | S. cerevisiae deletion strains, locus YNL298W, strain CLA4, active compounds read low 0.987 | S. cerevisiae deletion strains, locus YNL307C, strain MCK1, active compounds read low 0.988 | S. cerevisiae deletion strains, locus YNL322C, strain KRE1 (second series), active compounds read low 0.986 | S. cerevisiae deletion strains, locus YNL322C, strain KRE1, active compounds read low 0.985 | S. cerevisiae deletion strains, locus YNR049C, strain mso1, active compounds read low 0.978 | S. cerevisiae deletion strains, locus YNR052C, strain pop2, active compounds read low 0.983 | S. cerevisiae deletion strains, locus YOL012C, strain htz1 1.5 | S. cerevisiae deletion strains, locus YOL147C, strain pex11, active compounds read low 1.01 | S. cerevisiae deletion strains, locus YOR001W, strain rrp6, active compounds read low 0.975 | S. cerevisiae deletion strains, locus YOR061W, strain CKA2, active compounds read low 0.961 | S. cerevisiae deletion strains, locus YOR069W, strain VPS5, active compounds read low 0.999 | S. cerevisiae deletion strains, locus YOR070C, strain gyp1, active compounds read low 1 | S. cerevisiae deletion strains, locus YOR080W, strain dia2, active compounds read low 0.99 | S. cerevisiae deletion strains, locus YOR083W, strain WHI5, active compounds read low 0.975 | S. cerevisiae deletion strains, locus YOR106W, strain vam3, active compounds read low 0.96 | S. cerevisiae deletion strains, locus YOR136W, strain idh2, active compounds read low 0.991 | S. cerevisiae deletion strains, locus YOR144C, strain elg1, active compounds read low 0.988 | S. cerevisiae deletion strains, locus YOR184W, strain ser1, active compounds read low 0.985 | S. cerevisiae deletion strains, locus YOR231W, strain MKK1, active compounds read low 1 | S. cerevisiae deletion strains, locus YOR265W, strain rbl2, active compounds read low 0.974 | S. cerevisiae deletion strains, locus YOR270C, strain vph1, active compounds read low 0.972 | S. cerevisiae deletion strains, locus YOR290C, strain snf2, active compounds read low 0.934 | S. cerevisiae deletion strains, locus YOR316C, strain cot1, active compounds read low 0.991 | S. cerevisiae deletion strains, locus YPL051W, strain arl3, active compounds read low 0.99 | S. cerevisiae deletion strains, locus YPL055C, strain LGE1, active compounds read low 0.953 | S. cerevisiae deletion strains, locus YPL078C, strain atp4, active compounds read low 0.959 | S. cerevisiae deletion strains, locus YPL106C, strain sse1, active compounds read low 0.985 | S. cerevisiae deletion strains, locus YPL240C, strain hsp82, active compounds read low 0.989 | S. cerevisiae deletion strains, locus YPL256C, strain CLN2, active compounds read low 0.978 | S. cerevisiae deletion strains, locus YPR119W, strain clb2, active compounds read low 0.997 | S. cerevisiae deletion strains, locus YPR141C, strain kar3, active compounds read low 0.986 | S. cerevisiae deletion strains, locus YPR163C, strain tif3, active compounds read low 0.993 | S. cerevisiae deletion strains, locus YPR167C, strain met16, active compounds read low 0.992 | S. cerevisiae deletion strains, strain wtn01, active compounds read low 1.02 | S. cerevisiae strains, strain wild type, active compounds read low 1
